PubChem BioAssay (NCI)
Compounds without any hit were thinned out: in the full panel of roughly 83,000, 20% have a hit.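 A percent growth of 40 corresponds to 60% growth inhibition; 0 means no net growth; -100 means all cells died. Active threshold: below 10.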 Unmarked numbers belong to inactive results. Active and inactive are the calls of the source.

Columns and labels:
Experiment in all cases: NCI-60 one-dose screen, 48 h (100 = growth as untreated, 0 = no growth, -100 = all killed)
Conditions in all cases: 10 µM unless noted
NCI-H23 lung = tested on: NCI-H23 lung
NCI-H226 lung = tested on: NCI-H226 lung
NCI-H322M lung = tested on: NCI-H322M lung
HOP-62 NSCLC = tested on: HOP-62 NSCLC
NCI-H460 lung = tested on: NCI-H460 lung
NCI-H522 lung = tested on: NCI-H522 lung
A549/ATCC NSCLC = tested on: A549/ATCC NSCLC
786-0 renal = tested on: 786-0 renal
DU-145 prostate = tested on: DU-145 prostate
MALME-3M melanoma = tested on: MALME-3M melanoma
MDA-MB-231 breast = tested on: MDA-MB-231 breast
RXF 393 renal = tested on: RXF 393 renal
SF-268 CNS = tested on: SF-268 CNS
UACC-257 melanoma = tested on: UACC-257 melanoma
M14 melanoma = tested on: M14 melanoma
HCT-15 colon = tested on: HCT-15 colon
SF-295 CNS = tested on: SF-295 CNS
SF-539 CNS = tested on: SF-539 CNS
K-562 leukemia = tested on: K-562 leukemia

| Structure (SMILES) | growth (NCI-H23 lung) | growth (NCI-H226 lung) | growth (NCI-H322M lung) | growth (HOP-62 NSCLC) | growth (NCI-H460 lung) | growth (NCI-H522 lung) | growth (A549/ATCC NSCLC) | growth (786-0 renal) | growth (DU-145 prostate) | growth (MALME-3M melanoma) | growth (MDA-MB-231 breast) | growth (RXF 393 renal) | growth (SF-268 CNS) | growth (UACC-257 melanoma) | growth (M14 melanoma) | growth (HCT-15 colon) | growth (SF-295 CNS) | growth (SF-539 CNS) | growth (K-562 leukemia) |
| --- | --- | --- | --- | --- | --- | --- | --- | --- | --- | --- | --- | --- | --- | --- | --- | --- | --- | --- | --- |
| Cc1nn(-c2ccccc2)c2nc3c(nc12)C(=O)CCC3 | 80.4% | 107% | 93.1% | 92.9% | 104% | 74% | 92.9% | 88.5% | 104% | 98% | 108% | 116% | 103% | 99.8% | 106% | 88.5% | – | – | – |
| O=C(C(=O)N1CCCCC1)c1ccc(OC2OC(CO)C(O)C(O)C2O)cc1 (stereo unspecified) | 101% | 102% | 116% | 104% | 114% | 85.3% | 101% | 106% | 115% | 101% | 110% | 104% | 105% | 106% | 99.1% | 108% | 125% | 100% | – |
| CC(=O)c1ccc2c3c(n(C)c2c1)CCCC3 | 104% | 33% | 117% | 101% | 84.9% | 95.2% | 106% | 92.7% | 98.3% | 118% | 101% | 112% | 101% | 116% | 108% | 105% | 97.7% | 98% | – |
| O=C1c2nsnc2C(=O)c2c(F)c(F)c(F)c(F)c21 | -22.5% (active) | -38.2% (active) | 26.9% | -86% (active) | -51.8% (active) | -67.2% (active) | -27.9% (active) | -97.1% (active) | – | -45.9% (active) | -68.2% (active) | -96.4% (active) | -15.6% (active) | -97.3% (active) | -90.8% (active) | – | -37% (active) | -74.1% (active) | – |
| Cn1cc(-c2csc(-c3c[nH]c4ncccc34)n2)c2cc(F)cnc21 | 74% | 73.5% | 70.7% | 79.5% | 61.3% | 86.8% | 85.3% | 90.5% | – | 95.5% | 57% | 59.8% | 91.7% | 96.2% | 58.7% | – | 74.3% | 90.9% | – |
| O=C1Cc2cc(CCn3cncn3)c(Cl)cc2N1 | 24.1% | 74.8% | 92.7% | 69.6% | 83.9% | 32.8% | 59.8% | 94.7% | 96.5% | 93.8% | 56% | 62% | 110% | 51.7% | – | 54.6% | 69.3% | – | – |
| ClC1C2CC(c3ccccc32)C1Cl (stereo unspecified) | 106% | 109% | 123% | 129% | 110% | 100% | 110% | 103% | 118% | 126% | 107% | 110% | 110% | 112% | 103% | 109% | 123% | 95.8% | – |
| COc1cc(C2NC(c3ccc(Cl)cc3)C(C)C(=NC(=O)c3cnccn3)C2C)cc(OC)c1OC (stereo unspecified) | 90.7% | 102% | 113% | 117% | 103% | 85.4% | 98.8% | 91.6% | 115% | 79.8% | 104% | 93.8% | 97.2% | 120% | 96.9% | 81% | 106% | 89.8% | – |
| Cc1c(C(N)=O)sc2c1C(=O)N(Cc1ccccc1)C1=NN=C(c3ccc(Cl)cc3)CN12 | 58.9% | 73.9% | 38.1% | 66.3% | 28% | 67.1% | 46% | 43% | 46.1% | 58.9% | 37.3% | 51.3% | 38.6% | 59.8% | 41.5% | 22.6% | 29.1% | 53.2% | – |
| CCn1c2ccccc2c2ccc(C(C)=O)cc21 | 101% | 91.8% | 126% | 103% | 108% | 96.6% | 103% | 102% | 93.5% | 113% | 114% | 105% | 90.8% | 108% | 105% | 107% | 116% | 96.5% | – |
| Oc1[nH]c2ccc(Cl)cc2c1/C=c1/ccc2c(c1)N=C(c1ccc(C(F)(F)F)cc1)N=2 | 67.2% | 88.7% | 84.3% | 71.5% | 39.2% | 45.7% | 70.5% | 16.7% | 70% | 69.2% | 83.4% | 5.23% (active) | – | 66% | 54.4% | 54.1% | 40.9% | 80.1% | 26.9% |
| COc1cc2c(c(OC)c1OC)-c1ccc(NN(C(=O)c3ccccc3)C(=O)c3ccccc3)c(=O)cc1[C@@H](NC(C)=O)CC2 (tested in a mixture with another compound) | 26.9% | 73.3% | 17.8% | 46% | 17.9% | -8.35% (active) | 56.6% | 31.4% | 3.42% (active) | 39.4% | 51.2% | 38.5% | 48.9% | 58.4% | 4.01% (active) | 48.8% | -30.7% (active) | 15.4% | – |
| Cn1cc(-c2csc(-c3cn(C)c4ncccc34)n2)c2cccnc21 | 92.1% | 107% | 106% | 123% | 98.4% | 87.1% | 89.7% | 83.1% | – | 106% | 93.7% | 98.4% | 106% | 99.8% | 96% | – | 98.3% | 99% | – |
| O=C(Nc1ccccc1Cl)c1cnc2ccc(C3CCNCC3)cn12 | 95% | 65% | 23.1% | 58.3% | 86.4% | 2.54% (active) | 66.7% | 52.8% | 56.7% | 96.2% | 61.3% | 36.5% | 60.7% | 82.5% | 72.7% | 46.6% | 70.7% | 47% | – |
| O=C1Cc2cc(CCN3CCN(CCOCCO)CC3)c(Cl)cc2N1Cc1ccc(-c2ccccc2-c2nn[nH]n2)cc1 | 85.8% | 81.8% | 108% | 91.6% | 90% | 79.4% | 87.1% | 86.8% | 117% | 91.8% | 92.1% | 113% | 117% | 81.4% | 92.6% | 86.6% | 93.5% | – | – |
| CNc1ccc(CSc2ccc(Cl)cc2)cc1 | 108% | 84.6% | 123% | 87.4% | 105% | 75.6% | 93.6% | 71% | 127% | – | 103% | 111% | 96.3% | 97.4% | 103% | – | – | 98.2% | 82% |
| COc1ccc(-c2cc(C(=O)Nc3nc4cc(C)c(C)cc4s3)nc3cc(-c4ccccc4)nn23)cc1OC | 96% | 113% | 119% | 100% | 112% | 89% | 94.5% | 112% | 121% | 101% | 107% | 112% | – | 93% | 103% | 111% | 112% | 98.7% | 110% |
| O=C(C(=O)N1CCOCC1)c1ccc(OC2OC(CO)C(O)C(O)C2O)cc1 (stereo unspecified) | 106% | 107% | 115% | 107% | 110% | 79.9% | 107% | 103% | 125% | 129% | 107% | 112% | 115% | 96.5% | 102% | 104% | 115% | 96.3% | – |
